# Data: PubChem BioAssay AID1159580 (chemical genetic matrix, 2015)
# Values joined by “and” are separate entries in the source; they are usually repeats but may differ in a detail not shown here. Identical values can stand only once. In all, about 5,500 compounds went through this assay and about 2,000 (36%) were called active. Inconclusive results (about 18%) are left out. The list shows a part of the results. Unmarked numbers belong to inactive results. Rule as the data show it: active = normalized growth mostly below about 0.91 (no sharp cut-off); inconclusive = no clear call, values can overlap the other calls; inactive = mostly above about 0.92.
# Experiment: chemical genetic growth profiling, strain panel (AID 1159580);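 also: tested at 20 µM; growth read once vehicle control cultures reached saturation at 30 °C; 1 = growth at the plate median or of vehicle wells; lower values mean less growth of the strain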
# Details: S. cerevisiae deletion strains, growth OD
structure (smiles),measurement,setting,value
CC1=CC2C(C(C)C)CCC(C)(O)C2CC1 (configuration not stated),normalized growth,"locus YAL013W, strain DEP1, active compounds read low",1
same,normalized growth,"locus YAL021C, strain ccr4, active compounds read low",0.981
same,normalized growth,"locus YAL026C, strain drs2, active compounds read low",1.01
same,normalized growth,"locus YAL030W, strain snc1, active compounds read low",0.989
same,normalized growth,"locus YBL061C, strain skt5, active compounds read low",0.991
same,normalized growth,"locus YBR009C, strain hhf1, active compounds read low",0.97
same,normalized growth,"locus YBR021W, strain FUR4, active compounds read low",0.999
same,normalized growth,"locus YBR023C, strain chs3, active compounds read low",0.945
same,normalized growth,"locus YBR171W, strain sec66, active compounds read low",0.974
same,normalized growth,"locus YBR229C, strain ROT2, active compounds read low",0.949
same,normalized growth,"locus YBR231C, strain swc5, active compounds read low",1.02
same,normalized growth,"locus YBR279W, strain paf1, active compounds read low",0.988
same,normalized growth,"locus YCL011C, strain gbp2, active compounds read low",0.998
same,normalized growth,"locus YCL016C, strain dcc1, active compounds read low",0.972
same,normalized growth,"locus YCL029C, strain bik1, active compounds read low",0.953
same,normalized growth,"locus YCL061C, strain MRC1, active compounds read low",1.01
same,normalized growth,"locus YCL069W, strain vba3, active compounds read low",0.981
same,normalized growth,"locus YCR088W, strain abp1, active compounds read low",0.996
same,normalized growth,"locus YDL005C, strain med2, active compounds read low",0.998
same,normalized growth,"locus YDL035C, strain GPR1, active compounds read low",0.963
same,normalized growth,"locus YDL040C, strain nat1, active compounds read low",0.987
same,normalized growth,"locus YDL074C, strain BRE1, active compounds read low",0.97
same,normalized growth,"locus YDL101C, strain DUN1, active compounds read low",0.977
same,normalized growth,"locus YDL134C, strain PPH21, active compounds read low",1.01
same,normalized growth,"locus YDL185W, strain tfp1, active compounds read low",0.972
same,normalized growth,"locus YDL192W, strain arf1, active compounds read low",0.934
same,normalized growth,"locus YDR001C, strain nth1, active compounds read low",0.992
same,normalized growth,"locus YDR069C, strain doa4, active compounds read low",1.01
same,normalized growth,"locus YDR101C, strain arx1, active compounds read low",0.969
same,normalized growth,"locus YDR137W, strain rgp1, active compounds read low",0.771 (active)
same,normalized growth,"locus YDR159W, strain sac3, active compounds read low",0.915
same,normalized growth,"locus YDR162C, strain NBP2, active compounds read low",0.956
same,normalized growth,"locus YDR195W, strain ref2",1.03
same,normalized growth,"locus YDR297W, strain sur2, active compounds read low",0.979
same,normalized growth,"locus YDR318W, strain mcm21, active compounds read low",0.959
same,normalized growth,"locus YDR334W, strain swr1, active compounds read low",1.03
same,normalized growth,"locus YDR335W, strain msn5, active compounds read low",0.977
same,normalized growth,"locus YDR388W, active compounds read low",0.985
same,normalized growth,"locus YDR392W, strain spt3, active compounds read low",0.59 (active)
same,normalized growth,"locus YDR502C, strain sam2, active compounds read low",1.02
same,normalized growth,"locus YEL003W, strain gim4, active compounds read low",1
same,normalized growth,"locus YEL037C, strain rad23, active compounds read low",0.997
same,normalized growth,"locus YEL061C, strain CIN8 (second series), active compounds read low",1
same,normalized growth,"locus YEL061C, strain CIN8, active compounds read low",0.974
same,normalized growth,"locus YER015W, strain faa2, active compounds read low",0.991
same,normalized growth,"locus YER016W, strain bim1, active compounds read low",0.998
same,normalized growth,"locus YER110C, active compounds read low",0.966
same,normalized growth,"locus YER111C, strain swi4, active compounds read low",0.995
same,normalized growth,"locus YER155C, strain BEM2 (second series), active compounds read low",0.875
same,normalized growth,"locus YER155C, strain BEM2, active compounds read low",0.992
same,normalized growth,"locus YER167W, strain BCK2, active compounds read low",0.977
same,normalized growth,"locus YFR010W, strain ubp6, active compounds read low",1.1
same,normalized growth,"locus YGL078C, strain dbp3, active compounds read low",1.02
same,normalized growth,"locus YGL086W, strain mad1, active compounds read low",0.978
same,normalized growth,"locus YGL167C, strain pmr1, active compounds read low",0.98
same,normalized growth,"locus YGL173C, strain kem1, active compounds read low",0.994
same,normalized growth,"locus YGL227W, strain vid30, active compounds read low",0.991
same,normalized growth,"locus YGL240W, strain doc1, active compounds read low",0.959
same,normalized growth,"locus YGL248W, strain PDE1, active compounds read low",1.02
same,normalized growth,"locus YGL253W, strain hxk2, active compounds read low",0.998
same,normalized growth,"locus YGR078C, strain PAC10, active compounds read low",0.981
same,normalized growth,"locus YGR135W, strain pre9, active compounds read low",1.08
same,normalized growth,"locus YGR229C, strain SMI1, active compounds read low",0.969
same,normalized growth,"locus YGR252W, strain gcn5, active compounds read low",1.06
same,normalized growth,"locus YHR013C, strain ard1, active compounds read low",1.08
same,normalized growth,"locus YHR027C, strain rpn1, active compounds read low",1.01
same,normalized growth,"locus YHR030C, strain SLT2, active compounds read low",1 and 0.93
same,normalized growth,"locus YHR079C, strain IRE1 (second series), active compounds read low",0.987
same,normalized growth,"locus YHR079C, strain IRE1, active compounds read low",0.918
same,normalized growth,"locus YHR094C, strain hxt1, active compounds read low",0.983
same,normalized growth,"locus YHR129C, strain ARP1, active compounds read low",0.993
same,normalized growth,"locus YHR142W, strain chs7, active compounds read low",0.916
same,normalized growth,"locus YHR200W, strain rpn10, active compounds read low",1
same,normalized growth,"locus YIL066C, strain RNR3, active compounds read low",0.968
same,normalized growth,"locus YIL073C, strain SPO22, active compounds read low",1.04
same,normalized growth,"locus YIL125W, strain kgd1, active compounds read low",0.961
same,normalized growth,"locus YIR030C, strain dcg1, active compounds read low",0.981
same,normalized growth,"locus YJL092W, strain hpr5, active compounds read low",0.996
same,normalized growth,"locus YJL095W, strain BCK1 (second series), active compounds read low",0.995
same,normalized growth,"locus YJL095W, strain BCK1, active compounds read low",1.05 and 0.947
same,normalized growth,"locus YJL115W, strain asf1, active compounds read low",1
same,normalized growth,"locus YJL129C, strain trk1, active compounds read low",1.01
same,normalized growth,"locus YJL134W, strain LCB3, active compounds read low",0.979
same,normalized growth,"locus YJL154C, strain vps35, active compounds read low",0.998
same,normalized growth,"locus YJL164C, strain tpk1, active compounds read low",0.942
same,normalized growth,"locus YJL166W, strain qcr8, active compounds read low",0.979
same,normalized growth,"locus YJL168C, strain set2, active compounds read low",0.992
